# A number with no mark means an inactive call. No rule for the calls is given here. Residues, ends and D or L forms follow the SMILES beside them.
# Tested on: Aerobactin synthetase IucA (Klebsiella pneumoniae hvKP1)
# Experiment: Biochemical IucA enzyme inhibition primary screen of the Spectrum library (AID 1346200);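 also: 100% = wells without compound and 0% = wells lacking enzyme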
# Settings: malachite green pyrophosphate, A620, at 8 µM, active compounds read low
row,Compound,activity remaining [%]
1,CC1=C(C(=O)O)N2C(=O)[C@@H](NC(=O)[C@H](N)C3=CCC=CC3)C2SC1 (stereo partly specified),103
2,O=C1c2c(O)cccc2Cc2cccc(O)c21,92.3
3,COC(=O)[C@H](Cc1ccccc1)NC(=O)[C@@H](N)CC(=O)O (H-Asp-Phe-OMe),104
4,CC[C@H]1OC(=O)[C@H](C)[C@@H](O[C@H]2C[C@@](C)(OC)[C@@H](O)[C@H](C)O2)[C@H](C)[C@@H](O[C@@H]2O[C@H](C)C[C@H](N(C)C)[C@H]2O)[C@](C)(O)C[C@@H](C)/C(=N\OCOCCOC)[C@H](C)[C@@H](O)[C@]1(C)O,118
5,CC(=O)O[C@H]1CC[C@@]2(C)C(=CC(=O)C3C4CCC(C(C)CCCC(C)C)[C@@]4(C)CCC32)C1 (stereo partly specified),123
6,C=CC[C@@H]1/C=C(\C)C[C@H](C)C[C@H](OC)[C@H]2O[C@@](O)(C(=O)C(=O)N3CCCC[C@H]3C(=O)O[C@H](/C(C)=C/[C@@H]3CC[C@@H](O)[C@H](OC)C3)[C@H](C)[C@@H](O)CC1=O)[C@H](C)C[C@@H]2OC,105
7,OCc1ccccc1O[C@@H]1O[C@H](CO)[C@@H](O)[C@H](O)[C@H]1O,101
8,O=C1C=C(O)c2ccccc2C1=O,123
9,CCOC(=O)n1ccn(C)c1=S,127
10,CCOC(=O)C1=C(O)C(=O)N(Cc2ccccc2)C1,96.2
11,CS(=O)(=O)c1ccc([C@@H](O)[C@@H](CO)NC(=O)C(Cl)Cl)cc1,124
